Measurements: PubChem BioAssay (EPA / NIEHS)
The source holds several records for some structures; these can differ, active in one and inactive in another. Active and inactive are the calls of the source. The calls were made as follows: active = hit-call score of the fitted dose curve at least 0.9, where 1 is the maximum; inactive = score below 0.9.

assay: CCTE_Harrill_HTTr_Viability_MCF7: CCTE's 6-hour Cell Viability Assessment for the High-Throughput Transcriptomics (HTTr) Platform, in MCF-7 cells cultured in DMEM + 10% fetal bovine serum, Harrill Lab (AID 2284010)
Text: This is a cell-based assay that evaluates cell viability using high content imaging to evaluate membrane integrity using propidium iodide dye exclusion in a 384 well format.One of seven assay components measured from the CCTE_Harrill_HTTr_Viability assay. This was part of a full screening experiment. This is a cell-based assay that evaluates cell viability in MCF-7 cells cultured in DMEM + 10% fetal bovine serum. High content imaging is used to evaluate membrane integrity using propidium iodide dye exclusion. Measurements are taken at 6 hours after chemical dosing in 384-well format.The assay component endpoint CCTE_Harrill_HTTr_Viability_MCF7 was analyzed with bidirectional fitting relation to DMSO as the negative control and baseline of activity. Using a type of viability reporter, gain-of-signal activity can be used to evaluate membrane integrity using propidium iodide dye exclusion to understand changes in cytotoxicity. To generalize the intended target to other relatable targets, this assay endpoint is annotated to cell cycle, where the subfamily is cytotoxicity.
Chemicals were tested in MCF7 cells in an eight point dilution series with a six hour exposure duration.

| Structure (SMILES) | outcome | AC50 |
| --- | --- | --- |
| O=C(O)c1cc2ccccc2cc1O | inactive | – |
| CCCCCC1CCC(=O)O1 (stereo not given) | inactive | – |
| COc1ccccc1O | inactive | – |
| c1coc(CNc2ncnc3nc[nH]c23)c1 | inactive | – |
| NS(=O)(=O)c1cc(C(=O)O)c(NCc2ccco2)cc1Cl | inactive | – |
| CC(C)Cc1ccccc1 | inactive | – |
| c1ccc2c(c1)-c1ccc3ccc4cccc5cc-2c1c3c45 | inactive | – |
| C=CC(C)CCCC(C)(C)O (stereo not given) | inactive | – |
| CC(=O)CCc1ccc(O)cc1 | inactive | – |
| CN(C)C(=O)Nc1ccccc1 | inactive | – |
| CCCCCC(=O)O[C@]1(C(C)=O)CC[C@H]2[C@@H]3CCC4=CC(=O)CC[C@]4(C)[C@H]3CC[C@@]21C | inactive | – |
| CCCCCCCCCCCCCC(=O)OCC | inactive | – |
| OCC=Cc1ccccc1 | inactive | – |
| Cc1cc(O)c2c(c1)C(=O)c1cc(O)cc(O)c1C2=O | inactive | – |
| O=C(O)c1ccccc1O | inactive | – |
| FC(F)(F)c1ccc(Cl)c(Cl)c1 | inactive | – |
| CCCCOCCOCCO | inactive | – |
| NC(N)=S | inactive | – |
| CN(C)CCC=C1c2ccccc2CCc2ccccc21 | inactive | – |
| NC(=O)c1c(Cl)cccc1Cl | inactive | – |

| Structure (SMILES) | outcome | AC50 |
| --- | --- | --- |
| CC(C)Cc1ccc(C(C)C(=O)O)cc1 (stereo not given) | inactive | – |
| CC12CCC(C1)C(C)(C)C2O (stereo not given) | inactive | – |
| CCCCCCOC(C)=O | inactive | – |
| CCCCCCCCCO | inactive | – |
| CC/C(=C(\c1ccccc1)c1ccc(OCCN(C)C)cc1)c1ccccc1 | inactive | 67.3 µM (active) |
| CC(=O)OC/C=C(C)/C=C/C=C(C)/C=C/C1=C(C)CCCC1(C)C | inactive | – |
| NC(=O)c1cccnc1 | inactive | – |
| CN(C)CCCNCCCN(C)C | inactive | – |
| COc1ccc(C(C)=O)cc1 | inactive | – |
| O=C1OC2(c3ccc(O)cc3Oc3cc(O)ccc32)c2ccccc21 | inactive | – |
| CC(=O)N(C)C | inactive | – |
| c1ccc(Cc2ccccc2)cc1 | inactive | – |
| OC[C@H]1O[C@@H](O[C@H]2[C@H](O)[C@@H](O)[C@H](O)O[C@@H]2CO)[C@H](O)[C@@H](O)[C@H]1O | inactive | – |
| CN1CCc2cccc3c2[C@H]1Cc1ccc(O)c(O)c1-3 | inactive | – |
| O=C(O)c1cc(C(=O)O)c(C(=O)O)cc1C(=O)O | inactive | – |
| CC1=CCC(=C(C)C)CC1 | inactive | – |
| c1ccc(OCCOc2ccccc2)cc1 | inactive | – |
| CC(O)CN (stereo not given) | inactive | – |
| O=c1cc(-c2ccc(O)cc2)oc2cc(O)cc(O)c12 | inactive | – |
